Assay results reported in PubChem BioAssay (Tox21).
Several values for one entry are separate records, joined by “and”; a condition that tells them apart may be missing. Identical values can stand only once. Activity calls are given as the source filed them. Where a call stands in place of a potency, no number is given. Unless noted, calls come from the whole dose curve; as a rule, active = well fitted curve in the direction sought with a large enough effect in the repeat runs; inconclusive = weak or mixed curves; inactive = no such curve, though single readings can be large; an effect the other way counts as inactive or inconclusive.

Experiments:
[1] = qHTS assay to identify small molecule antagonists of the glucocorticoid receptor (GR) signaling pathway - cell viability counter screen (AID 720693); note: nearly all actives have a fitted effect of over 55% in size; note: potency is the fitted concentration of half-maximal effect
[2] = qHTS assay for identifying genotoxic compounds that show differential cytotoxicity against isogenic chicken DT40 cell lines with known DNA damage response pathways - wild type cell line (AID 743012); note: nearly all actives have a fitted effect of over 60% in size; note: potency is the fitted concentration of half-maximal effect
Procedure, shortened: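 First, wild type DT40 cells were plated at 300 per well and equilibrated about 0.5 h at 37 C/5% CO2. Next, compounds in DMSO were added and exposure lasted 40 h. Finally, CellTiter-Glo was added for 30 min at room temperature and luminescence recorded.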

[3] = qHTS assay to identify small molecule antagonists of the androgen receptor (AR) signaling pathway - cell viability counter screen (AID 743033; note: nearly all actives have a fitted effect of over 45% in size)
[4] = target: Androgen receptor (Homo sapiens) (UniProt P10275); assay: qHTS assay to identify small molecule antagonists of the androgen receptor (AR) signaling pathway (AID 743035; active = well fitted inhibition curve with a large enough effect in the signal ratio in the repeat runs, not every such curve was filed as active; inconclusive = weak or mixed curves, or effect the other way; inactive = no such curve, though single readings can be large or run the other way; the % refers to the signal ratio)
Chain of Androgen receptor (Homo sapiens) (P10275 whole entry, looked up): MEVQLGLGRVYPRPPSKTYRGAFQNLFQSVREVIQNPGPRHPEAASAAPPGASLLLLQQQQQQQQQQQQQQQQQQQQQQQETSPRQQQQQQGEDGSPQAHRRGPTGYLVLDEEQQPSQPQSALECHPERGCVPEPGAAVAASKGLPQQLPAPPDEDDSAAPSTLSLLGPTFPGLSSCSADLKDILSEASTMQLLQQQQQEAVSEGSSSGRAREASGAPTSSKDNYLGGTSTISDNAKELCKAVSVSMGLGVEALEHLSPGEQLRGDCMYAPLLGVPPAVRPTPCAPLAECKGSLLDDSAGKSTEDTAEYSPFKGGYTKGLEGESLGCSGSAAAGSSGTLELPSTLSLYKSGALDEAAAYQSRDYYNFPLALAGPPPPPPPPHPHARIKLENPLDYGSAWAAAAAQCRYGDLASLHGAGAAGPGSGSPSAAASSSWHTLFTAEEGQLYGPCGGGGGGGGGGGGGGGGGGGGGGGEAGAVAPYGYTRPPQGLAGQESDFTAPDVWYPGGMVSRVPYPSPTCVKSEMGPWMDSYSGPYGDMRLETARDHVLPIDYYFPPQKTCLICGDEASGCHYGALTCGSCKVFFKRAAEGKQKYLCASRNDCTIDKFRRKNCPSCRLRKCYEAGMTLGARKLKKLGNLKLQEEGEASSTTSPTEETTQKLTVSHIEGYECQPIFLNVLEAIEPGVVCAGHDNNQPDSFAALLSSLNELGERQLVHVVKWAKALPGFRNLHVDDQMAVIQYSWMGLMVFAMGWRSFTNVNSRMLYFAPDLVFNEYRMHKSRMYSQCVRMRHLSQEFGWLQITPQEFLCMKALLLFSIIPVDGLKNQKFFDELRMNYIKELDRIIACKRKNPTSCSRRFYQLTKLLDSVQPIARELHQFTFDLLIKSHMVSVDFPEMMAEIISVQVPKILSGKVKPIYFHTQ
Procedure, shortened: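 Beta-lactamase FRET read (2 h RT incubation with LiveBLAzer B/G) following 16 h of compound plus R1881 treatment of AR-UAS-bla HEK293 cells, which had been pre-incubated 4 h at 37C.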

[5] = qHTS assay to identify small molecule antagonists of the androgen receptor (AR) signaling pathway using the MDA cell line - cell viability counter screen (AID 743041; note: nearly all actives have a fitted effect of over 45% in size; note: potency is the fitted concentration of half-maximal effect)
Procedure, shortened: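 Viability counter screen run alongside the AR antagonist reporter: cells seeded 5 h before compound, R1881 added, 16 h incubation at 37C without CO2, fluorescent CellTiter-Fluor signal quantified.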

[6] = target: Androgen receptor (Homo sapiens) (UniProt P10275); assay: qHTS assay to identify small molecule antagonists of the androgen receptor (AR) signaling pathway using the MDA cell line (AID 743042; note: nearly all actives have a fitted effect of over 55% in size)
Procedure, shortened: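 MDA-kb2 cells (human breast carcinoma, stably carrying an MMTV-luciferase reporter responsive to AR and GR) were plated at 3,000 cells/well and preincubated 5 hr at 37C, then given compound plus R1881 agonist for 16 h. ONE-Glo luminescence was read.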

[7] = qHTS assay to identify small molecule antagonists of the thyroid receptor (TR) signaling pathway - cell viability counter screen (AID 743064); note: nearly all actives have a fitted effect of over 50% in size; note: potency is the fitted concentration of half-maximal effect
Procedure, shortened: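 In rat pituitary GH3.TRE-Luc reporter cells co-exposed to compound and 1 nM T3 for 23.5 h, cytotoxicity was assessed with CellTiter-Fluor in the same wells, read by fluorescence.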

[8] = qHTS assay to identify small molecule antagonists of the thyroid receptor (TR) signaling pathway (AID 743065); note: nearly all actives have a fitted effect of over 55% in size; note: potency is the fitted concentration of half-maximal effect
Procedure, shortened: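 GH3.TRE-Luc rat pituitary cells carrying two TR response elements driving luciferase were plated for 4 h, given compound plus 1 nM T3 (final), and incubated 23.5 h at 37 C. ONE-Glo luminescence measured reporter inhibition; CellTiter-Fluor fluorescence tracked cytotoxicity.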

[9] = tested on: thyroid hormone receptor (rat, GH3 cells); assay: qHTS assay to identify small molecule agonists of the thyroid receptor (TR) signaling pathway (AID 743066; calls by dose curve)
[10] = qHTS assay to identify small molecule antagonists of the estrogen receptor alpha (ER-alpha) signaling pathway using the BG1 cell line - cell viability counter screen (AID 743081);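 note: compound given together with 17beta-estradiol as the ER stimulus; nearly all actives have a fitted effect of over 45% in size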; note: potency is the fitted concentration of half-maximal effect
[11] = target: Aromatase (Homo sapiens) (UniProt P11511); assay: qHTS assay to identify aromatase inhibitors (AID 743083); note: nearly all actives have a fitted effect of over 55% in size; note: potency is the fitted concentration of half-maximal effect
Chain of Aromatase (Homo sapiens) (P11511 whole entry, looked up): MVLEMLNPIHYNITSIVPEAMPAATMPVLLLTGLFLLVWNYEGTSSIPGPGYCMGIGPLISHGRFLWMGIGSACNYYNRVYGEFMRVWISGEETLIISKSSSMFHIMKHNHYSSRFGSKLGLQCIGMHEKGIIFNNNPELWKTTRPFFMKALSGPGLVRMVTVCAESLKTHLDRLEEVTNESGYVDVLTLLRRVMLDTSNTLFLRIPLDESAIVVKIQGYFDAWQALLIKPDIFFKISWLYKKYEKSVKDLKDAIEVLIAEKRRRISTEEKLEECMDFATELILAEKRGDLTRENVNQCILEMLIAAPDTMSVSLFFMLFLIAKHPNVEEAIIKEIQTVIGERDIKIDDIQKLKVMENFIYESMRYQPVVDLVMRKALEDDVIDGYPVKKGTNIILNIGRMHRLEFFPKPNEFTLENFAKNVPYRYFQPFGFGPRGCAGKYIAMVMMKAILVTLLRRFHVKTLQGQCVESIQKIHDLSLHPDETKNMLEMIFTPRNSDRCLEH

[12] = qHTS assay for identifying genotoxic compounds that show differential cytotoxicity against isogenic chicken DT40 cell lines with known DNA damage response pathways - Rad54/Ku70 mutant cell line (AID 743015); note: nearly all actives have a fitted effect of over 60% in size; note: potency is the fitted concentration of half-maximal effect
[13] = qHTS assay to identify small molecule antagonists of the estrogen receptor alpha (ER-alpha) signaling pathway - cell viability counter screen (AID 743074; calls by dose curve;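 note: HEK293 cells carrying ER-alpha-UAS-bla reporter stimulated with 17beta-estradiol; nearly all actives have a fitted effect of over 45% in size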; note: potency is the fitted concentration of half-maximal effect)
[14] = qHTS assay to identify small molecule antagonists of the estrogen receptor alpha (ER-alpha) signaling pathway using the BG1 cell line (AID 743080; calls by dose curve;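 note: BG1 cells stimulated with 17beta-estradiol alongside compound; nearly all actives have a fitted effect of over 25% in size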; note: potency is the fitted concentration of half-maximal effect)
Procedure, shortened: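 Quantitative HTS on the Tox21 10K library: BG1 cells with endogenous ER-alpha and ERE-luciferase reporter, 17beta-estradiol stimulation, 21.5 h compound exposure, luminescence endpoint with parallel fluorescence cytotoxicity counter-read.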

[15] = target: Estrogen receptor (Homo sapiens) (UniProt P03372); assay: qHTS assay to identify small molecule antagonists of the estrogen receptor alpha (ER-alpha) signaling pathway (AID 743069; active = well fitted curve in the direction sought with a large enough effect in the signal ratio in the repeat runs, not every such curve was filed as active; inconclusive = weak or mixed curves, or effect the other way; inactive = no such curve, though single readings can be large or run the other way; the % refers to the signal ratio; note: potency is the fitted concentration of half-maximal effect)
Chain of Estrogen receptor (Homo sapiens) (P03372 whole entry, looked up): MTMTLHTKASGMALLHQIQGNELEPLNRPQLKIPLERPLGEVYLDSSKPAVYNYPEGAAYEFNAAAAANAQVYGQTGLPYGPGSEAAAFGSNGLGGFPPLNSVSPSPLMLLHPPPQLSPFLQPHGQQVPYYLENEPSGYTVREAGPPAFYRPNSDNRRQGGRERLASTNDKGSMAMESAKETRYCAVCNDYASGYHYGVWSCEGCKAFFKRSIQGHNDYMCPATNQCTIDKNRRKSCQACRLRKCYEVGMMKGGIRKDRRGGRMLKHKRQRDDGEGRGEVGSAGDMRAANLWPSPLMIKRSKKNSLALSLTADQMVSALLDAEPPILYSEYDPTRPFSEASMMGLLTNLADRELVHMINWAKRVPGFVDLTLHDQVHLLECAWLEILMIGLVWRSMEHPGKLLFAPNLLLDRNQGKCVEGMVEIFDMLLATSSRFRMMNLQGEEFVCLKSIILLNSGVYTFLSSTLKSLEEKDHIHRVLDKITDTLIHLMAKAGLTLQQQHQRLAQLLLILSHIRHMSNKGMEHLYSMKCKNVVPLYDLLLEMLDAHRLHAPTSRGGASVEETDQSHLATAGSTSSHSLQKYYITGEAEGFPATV
Procedure, shortened: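 Estradiol-stimulated ER-alpha-UAS-bla HEK293 cells, 18 hr compound exposure at 37C. LiveBLAzer B/G substrate, 2 hr RT, fluorescence read.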

[16] = target: Estrogen receptor (Homo sapiens) (UniProt P03372); assay: qHTS assay to identify small molecule agonists of the estrogen receptor alpha (ER-alpha) signaling pathway (AID 743075; calls by dose curve;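 note: HEK293 GripTite cells with ER-alpha and UAS-driven beta-lactamase reporter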)
[17] = target: Estrogen receptor (Homo sapiens) (UniProt P03372); assay: qHTS assay to identify small molecule agonists of the estrogen receptor alpha (ER-alpha) signaling pathway using the BG1 cell line (AID 743079); settings: BG1Luc4E2 cells, ERE-luciferase agonist, 22 h; activation: at 70.3 µM (top of the series); note: nearly all actives have a fitted effect of over 20% in size
[18] = target: Androgen receptor (Homo sapiens) (UniProt P10275); assay: qHTS assay to identify small molecule agonists of the androgen receptor (AR) signaling pathway (AID 743036; active = well fitted activation curve with a large enough effect in the signal ratio in the repeat runs, with a control signal flat, not every such curve was filed as active; inconclusive = weak or mixed curves, or effect the other way; inactive = no such curve, though single readings can be large or run the other way; the % refers to the signal ratio)
Procedure, shortened: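 Cell-based FRET reporter assay: HEK293 line with a UAS-beta-lactamase construct, compounds added in DMSO, 16 h exposure at 37C, then 2 h substrate step at room temperature and fluorescence intensity read.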

[19] = target: Androgen receptor (Homo sapiens) (UniProt P10275); assay: qHTS assay to identify small molecule agonists of the androgen receptor (AR) signaling pathway using the MDA cell line (AID 743040; note: nearly all actives have a fitted effect of over 20% in size)
Procedure, shortened: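 Luminescence from ONE-Glo, read after 30 min at room temperature, reflects MMTV-driven luciferase in MDA-kb2 cells (AR- and GR-responsive). Treatment lasted 16 h at 37C, 0% CO2.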

SMILES	Potency [1]	Potency [2]	Potency [3]	Potency [4]	Potency [5]	Potency [6]	Potency [7]	Potency [8]	Potency [9]	Potency [10]	Potency [11]	Potency [12]	Potency [13]	Potency [14]	Potency [15]	Potency [16]	Potency [17]	Potency [18]	Potency [19]
CCC(c1ccccc1)c1noc(CCN(CC)CC)n1 (configuration not stated)	inactive	23.7 µM (active)	inactive	inactive	inactive	inactive	inactive	inactive	inactive	inactive	inactive								
CC[C@H](C)[C@@H]1NC(=O)[C@H](Cc2ccc(O)cc2)NC(=O)[C@@H](N)CSSC[C@@H](C(=O)N2CCC[C@H]2C(=O)N[C@@H](CC(C)C)C(=O)NCC(N)=O)NC(=O)[C@H](CC(N)=O)NC(=O)[C@H](CCC(N)=O)NC1=O	inactive	inactive	inactive				inactive	inactive	inactive	inactive	inactive	inactive	inactive	inactive					
COc1ccc(C[C@@H](C)NC[C@H](O)c2ccc(O)c(NC=O)c2)cc1	inactive	29.8 µM (active)	inactive		inactive		inactive		inactive	inactive				inactive	inactive	inactive	inactive		
CNC(=O)c1c(I)c(C(=O)NCC(=O)Nc2c(I)c(C(=O)O)c(I)c(C(=O)NCCO)c2I)c(I)c(N(C)C(C)=O)c1I	inactive	inactive	inactive		inactive			inactive	inactive	inactive			inactive						
C#C[C@]1(OC(C)=O)CC[C@H]2[C@@H]3CCC4=CC(=O)CC[C@@H]4[C@H]3CC[C@@]21C	6.01 µM (active)	4.22 µM (active)			inactive		inactive	9.44 µM (active)	inactive	inactive		8.41 µM (active)							
CCCCC/C=C\CCC(=O)N[C@H]1[C@H](Oc2c3cc4cc2Oc2ccc(cc2Cl)[C@@H](O[C@@H]2O[C@H](CO)[C@@H](O)[C@H](O)[C@H]2NC(C)=O)[C@@H]2NC(=O)[C@H](NC(=O)[C@@H]4NC(=O)[C@H]4NC(=O)[C@@H](Cc5ccc(c(Cl)c5)O3)NC(=O)[C@H](N)c3ccc(O)c(c3)Oc3cc(O)cc4c3)c3ccc(O)c(c3)-c3c(O[C@H]4O[C@H](CO)[C@@H](O)[C@H](O)[C@@H]4O)cc(O)cc3[C@@H](C(=O)O)NC2=O)O[C@H](CO)[C@@H](O)[C@@H]1O	inactive	inactive			inactive		inactive		inactive		inactive	inactive	inactive	inactive	inactive	inactive	inactive		
O=C(NCCNCC(O)COc1ccc(O)cc1)N1CCOCC1 (configuration not stated)	inactive	inactive	inactive					inactive	inactive	inactive	inactive	inactive	inactive	inactive	inactive	inactive	inactive		
COc1ccc(CCNCC(O)COc2cccc(C)c2)cc1OC (configuration not stated)	inactive	26.6 µM (active)	inactive		inactive	inactive			inactive	inactive	inactive		inactive	inactive		inactive	inactive	inactive	inactive
O=C1CCC(=O)N1CO	inactive	inactive			inactive		inactive	inactive	inactive	inactive	inactive	inactive	inactive						
CC1CS(=O)(=O)CCN1/N=C/c1ccc([N+](=O)[O-])o1 (configuration not stated)	inactive	inactive	inactive		inactive			inactive	inactive	inactive	inactive		inactive	inactive	inactive	inactive	inactive		
C#CCOc1ccc2c(C)cc(=O)oc2c1	inactive	inactive	inactive		inactive			inactive	inactive	inactive	inactive		inactive	inactive		inactive	inactive		
CCCCCCCCCCCCCCCCOCCOCCOCCOCCOCCOCCOCCOCCOCCOCCOCCOCCOCCOCCOCCOCCOCCOCCOCCOCCO	13.4 µM (active)	2.37 µM (active)			29.8 µM (active)		29.8 µM (active)	26.6 µM (active)	inactive	23.7 µM (active)		29.8 µM (active)	21.3 µM (active)	3.76 µM (active)	4.25 µM [inconclusive] (active)				
CCOC(=O)C1=C(COCCN)NC(C)=C(C(=O)OC)C1c1ccccc1Cl (configuration not stated)	inactive	7.5 µM (active)	inactive		inactive					inactive	29.8 µM (active) and 9.44 µM (active)	13.3 µM (active)	inactive						
O=C(OC1C[C@@H]2CC3C[C@H](C1)N2CC3=O)c1c[nH]c2ccccc12 (some centres not stated)	inactive	26.6 µM (active)	inactive		inactive			29.8 µM (active)			inactive		inactive		inactive	inactive	inactive		
